Bioassay records as filed in PubChem.
hcDAF12 agonist: activates DAF-12 receptor from parasite H. contortus | HEK293 hcDAF-12 lit1-tk-luc reporter, luminescence; 0% DMSO, 100% Δ7-dafachronic acid | activation, % at 6.8 µM | hit rate 1.4% among 370,000 | AID 652067;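 active = activation above the mean of all tested compounds plus 3 SD, cut at about 5.5% in these data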;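 also: 100% = response to 3 µM Δ7-dafachronic acid high control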
ssDAF12 agonist: S. stercoralis DAF-12 activation, primary screen | HEK293 ssDAF-12/GRIP1 lit1-tk-luc reporter, luminescence; % of 3 µM dafachronic acid response | activation, % at 6.8 µM | hit rate 1% among 370,000 | AID 652126;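 active = activation above the mean over all tested compounds plus 3 SD, cut at about 0.9% in these data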;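 also: 0% = DMSO-only wells and 100% = 3 µM delta7-dafachronic acid wells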
NF-kB neuron act: NF-kB expression increase, human neuronal cells; NF-kB reporter expression; stronger effect = higher value; fold change at 12.5 µM; hit rate 1.6% among 190,000; in the data active = fold change above about 3.3
APP 5'UTR act: activates APP 5'UTR luciferase reporter. SH-SY5Y APP 5'UTR luciferase reporter, luminescence; zero percent = DMSO vehicle wells. activation, % at 2 µM. hit rate 1% among 190,000;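 active = activation above a set limit, based on mean plus 3 SD of controls, cut at about 140% in these data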
hgDAF-12 ag: agonists of H. glycines DAF-12 nuclear receptor. activation, % at 6.8 µM. HEK293 GAL4-hgDAF12 UAS-luciferase reporter, agonist luminescence; normalized to butyrate control. hit rate 1.8% among 370,000. AID 687014;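 active = activation above a cutoff set at the mean of all screened compounds plus 3 SD, cut at about 10% in these data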;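 also: 0% = DMSO wells and 100% = sodium butyrate wells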
LXR ag: activates human LXR-beta, counter-screen for hcDAF-12 agonists. shares compounds with hcDAF12 agonist. HEK293 Gal4-LXR tk-luc reporter, luminescence, 24 h; normalized: DMSO 0%, positive control 100%. activation, % at 6.8 µM. 3,400 tested, under 10 active;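 active = mean percent activation of the reporter above a cutoff set as the average over tested compounds plus their standard deviation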
Target sequence (P55055 whole entry, looked up, the tested form may be a part): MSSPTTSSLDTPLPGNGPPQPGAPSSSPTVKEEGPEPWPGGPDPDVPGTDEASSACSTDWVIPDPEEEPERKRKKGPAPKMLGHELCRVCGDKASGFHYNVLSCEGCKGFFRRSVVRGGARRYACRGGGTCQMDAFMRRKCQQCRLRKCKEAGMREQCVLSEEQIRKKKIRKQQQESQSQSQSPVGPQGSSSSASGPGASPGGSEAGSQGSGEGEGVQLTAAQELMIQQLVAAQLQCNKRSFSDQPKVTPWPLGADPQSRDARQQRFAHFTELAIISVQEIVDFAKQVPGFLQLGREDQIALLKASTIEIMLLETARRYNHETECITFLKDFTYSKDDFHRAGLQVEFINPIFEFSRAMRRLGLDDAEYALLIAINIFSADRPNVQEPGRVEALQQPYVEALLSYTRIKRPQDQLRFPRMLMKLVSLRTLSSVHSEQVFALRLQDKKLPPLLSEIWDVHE
hcDAF12 conf: confirmation of H. contortus DAF-12 agonists; shares compounds with hcDAF12 agonist; HEK293 hcDAF-12 lit1-tk-luc reporter, luminescence; % of Δ7-dafachronic acid response; activation, % at 6.8 µM; hit rate 61% among 3,400; AID 743032;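 active = mean activation across triplicate tests above the threshold derived from the earlier primary screen, cut at about 5.5% in these data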;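 also: 0% = DMSO only wells and 100% = 3 µM Δ7-dafachronic acid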
Starred values were filed as active, the others as inactive; / = no result given. Compounds with a hit are over-represented: about 3.4% of the library has one in this group of screens.

SMILES	hcDAF12 agonist	ssDAF12 agonist	NF-kB neuron act	APP 5'UTR act	hgDAF-12 ag	LXR ag	hcDAF12 conf
Cn1ccsc1=NC(=O)c1ccccc1F	-1.1	-0.8	1.83	5.0	4.8	/	/
C#CCNC(=O)C[C@H]1C(=O)N(Cc2ccc(OC)cc2)C2=CCCCC[C@@]21C(=O)OC	-1.5	-1.2	/	/	1.6	/	/
O=C(CN1CCc2ccccc2C1)c1cccs1	6.9*	0.5	1.04	3.6	1.1	0.0	3.6
CCc1ccc(S(=O)(=O)c2ccc(-n3nc(C)cc3N)cc2)cc1	-1.4	-1.4	1.02	-19.4	-2.6	/	/
CC(C)(C)N1Cc2nnn(Cc3ccccc3)c2-c2cc(N3CCCCC3)ccc2S1(=O)=O	-3.3	-0.3	/	/	1.3	/	/
CCOC(=O)c1nn(-c2ccc(C)cc2)cc1C(=O)c1ccccc1	6.9*	-0.4	6.61*	145.4*	12.5*	1.0	5.7*
Cn1nnnc1Sc1ncnc2scc(-c3ccccc3)c12	-0.3	-1.3	2.85	-7.8	-6.3	/	/
Fc1ccc(-c2nc3n(n2)Cc2ccccc2-3)cc1	17.9*	4.2*	6.72*	173.4*	18.0*	1.6	16.2*
CCOC(=O)C(Cc1ccnc2ccccc12)=NO	-1.2	-1.1	/	/	-5.2	/	/
O=C(OCc1cc(=O)n2ccsc2n1)c1ccc(O)cc1O	0.9	-0.6	/	/	9.3	/	/
CCCC(=O)N1CCC[C@]2(CC[C@@H](CCC#N)O2)C1	0.7	-1.4	/	/	-1.3	/	/
CCOC(=O)C1=C(C)OC(N)=C(C#N)C1c1ccsc1 (configuration not stated)	/	/	1.44	-2.8	/	/	/
CCCCNC(=O)C1(C(C)=O)CC(C(=O)OCC)=NO1 (configuration not stated)	-1.5	-1.1	/	/	2.3	/	/
Clc1ccc(-c2nnc(SCc3cccc4ccccc34)n2-c2ccc(Cl)cc2)cc1	-3.2	-2.3	/	/	1.4	/	/
Cn1ccsc1=NC(=O)c1ccc(OC(F)(F)F)cc1	8.2*	-0.2	/	/	10.3	0.7	4.2
Brc1ccccc1-c1nnc(SCc2nc3ccccc3s2)o1	12.4*	2.5*	1.2	81.1	10.7*	0.9	9.6*
Cc1cccc(NCc2nc3ccccc3n2C)c1	7.5*	0.8	2.15	59.6	10.2	0.5	6.9*
Cc1cccc(N2CCN(C(=O)CN3C(=O)NC(C)(C)C3=O)CC2)c1C	-1.0	-1.0	/	/	0.2	/	/
CC(C)=CC(=O)Nc1ccccc1C(N)=O	-0.8	-1.4	1.07	8.9	1.9	/	/
CCOC(=O)c1cc(NC(=O)c2ccc(Cl)cc2)c(=O)n2c1oc1ccc(Cl)cc12	9.3*	-0.7	1.14	3.3	3.6	-0.3	-1.7
Cc1nc(NC(=O)c2cccs2)ccc1Br	9.8*	1.6*	6.28*	133.0	19.2*	1.4	10.6*
C(=Cc1c[nH]c2ccccc12)c1nccc2ccccc12	23.7*	4.1*	/	/	22.8*	1.6	18.3*
CCc1ccccc1Nc1nc(-c2cccnc2)cs1	-0.7	-1.5	/	/	8.2	/	/
COc1ccc(Nc2nc(-c3cccnc3)cs2)c(OC)c1	-0.6	-1.6	/	/	6.6	/	/
Cc1nn(-c2ccc(Br)cc2)c(=O)c2ccccc12	11.1*	1.7*	/	/	10.7*	0.6	10.9*
O=C(c1ccccc1)c1cc2ccccc2oc1=O	6.9*	0.2	/	/	2.6	0.1	4.7
CC1CCN(CC(=O)c2cccs2)CC1	1.5	0.5	1.3	34.4	9.8	/	/
Cc1ccc(NC(=O)c2ccc(S(=O)(=O)N3CCCC3)cc2)nc1	-1.2	-0.5	/	/	2.2	/	/
Cc1ccc2c(c1)C(CS(=O)(=O)NCCc1ccccc1)NC2 (configuration not stated)	-2.2	-1.3	/	/	0.1	/	/
